Our source for the outcome and AC50 values is PubChem BioAssay (EPA / NIEHS).

Values joined by “and” are separate entries in the source; they are usually repeats but may differ in a detail not shown here. Equal entries are not always repeated. Inconclusive results are not listed. Where a structure was tested more than once in an assay, its records may differ in their call. Active and inactive are the calls of the source. The calls were made as follows: active = hit-call score of the fitted dose curve at least 0.9, where 1 is the maximum; inconclusive = response in the unintended direction; inactive = score below 0.9.

This test is described as follows: Tanguay_ZF_120hpf_OTIC_legacy: (Legacy) Oregon State University Tanguay Lab 120 Hour Post-fertilization zebrafish Assay for Otic Vesicle Malformation (AID 2283639). The method in brief:
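Tropical 5D wild-type zebrafish embryos statically exposed in 0.64% DMSO at 28C until 120 hpf; 5uM trimethyltin chloride as positive control. Otic vesicle malformation scored present/absent by brightfield; dead embryos not scored; gain fitted versus DMSO.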
In the case of `CCN(CC)C(=O)c1cccc(C)c1`, the compound was called inactive.
For the compound `N#CSCSc1nc2ccccc2s1`, the compound was called inactive.
With `COc1c(Cl)ccc(Cl)c1C(=O)O`, the compound was called inactive.
Consider `O=C(c1ccccc1)C1CCCCC1`, for which the result was inactive.
Consider `CCNc1nc(N)nc(Cl)n1`, for which the result was inactive.
A word on the AC50: it is the concentration at which the activity in the assay is half-maximal. Take `CC(C)(c1ccc(O)cc1)c1ccc(O)cc1`: the AC50 is 40.5 µM (active) and 37.7 µM (active); the outcome was inactive.
For `CCCN(CCC)c1c([N+](=O)[O-])cc(C(F)(F)F)c(N)c1[N+](=O)[O-]`, the call was inactive.
Regarding `CCOC(=O)NCCOc1ccc(Oc2ccccc2)cc1`, the call was inactive.
On to `CCCCOC(=O)C(C)Oc1ccc(Oc2ccc(C(F)(F)F)cn2)cc1` (stereo unspecified), for which the compound was called inactive.
As for `Cc1nn(C)c(Oc2ccccc2)c1C=NOCc1ccc(C(=O)OC(C)(C)C)cc1`, the compound was classed as inactive.
Still for that read-out and setting: the entry for `C#CCOC(=O)[C@@H](C)Oc1ccc(Oc2ncc(Cl)cc2F)cc1` is “inactive”; for `CC1(C)C(C=C(Cl)Cl)C1C(=O)OCc1cccc(Oc2ccccc2)c1` (stereo unspecified) it is “inactive”; for `CCCCCOC(=O)COc1cc(N2C(=O)C3=C(CCCC3)C2=O)c(F)cc1Cl` it is “inactive”.
Still for that read-out and setting: the value for `CCC(C)OC(=O)N1CCCCC1CCO` (stereo unspecified) was “inactive”.
The same measure, in the same setting: the value for `O=C(O)c1ccccc1` was “inactive”; that for `O=C(c1ccc(O)cc1O)c1ccc(O)cc1O` was “inactive”.
Turning to `CC(C)CCCCCCc1ccc(O)cc1`, the compound was called inactive.
`C[C@]12C[C@H](O)[C@H]3[C@@H](CCC4=CC(=O)CC[C@@]43C)[C@@H]1CC[C@@H]2C(=O)CO`: the compound was called inactive.
Turning to `S=C([S-])NCCNC(=S)[S-].[Mn+2]`, the outcome was inactive.
As to `S=C(S)NCCNC(=S)S.[Mn+2].[S-]C([S-])=NCCN=C([S-])[S-].[Zn+2]`, the call was inactive.
